Bioassay records as filed in PubChem.
Pf growth 96h – inhibits malaria parasite growth, 96 h | P. falciparum luciferase reporter growth, 96 h | Potency, µM (highest dose often 28.7 µM), for the others: at the top dose activity change, negative = inhibition, most hits filed as inhibitors | actives 6.9% (n = 320,000); active means well fitted inhibition curve with a large enough effect; inconclusive means small, poorly fitted or top-dose-only effect, or another doubt; inactive means no such curve, though single readings can be large or run the other way; further: potency means the concentration at half of the fitted maximal effect; on the % scale 0 is the no-effect control and ±100 the full control effect
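Erythrocytes infected with luciferase-expressing P. falciparum were dispensed at 2% hematocrit and 0.05% parasitemia (final), then incubated with compounds 96 hours at 37 C in 5% CO2. Luminescence after detection reagent addition reported growth.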
Pf growth 48h – P. falciparum growth inhibition at 48 hours (one generation); P. falciparum luciferase growth in erythrocytes, 48 h; Potency, µM (titrated, usually from 28.7 µM), for the others: top-dose activity change, negative = inhibition, actives largely listed as inhibitors; actives 5.9% (n = 310,000); AID 504832; active means well fitted inhibition curve with a large enough effect; inconclusive means small, poorly fitted or top-dose-only effect, or another doubt; inactive means no such curve, though single readings can be large or run the other way; further: potency means the concentration at half of the fitted maximal effect; on the % scale 0 is the no-effect control and ±100 the full control effect
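Firefly luciferase activity from engineered P. falciparum reports growth; inhibitors lower the luminescent signal. Cultures contained 2% hematocrit erythrocytes at 0.1% final parasitemia.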
Shiga toxin inh – Shiga toxin inhibition; inhibition, % at 38.7 µM; actives 9.2% (n = 290,000); Vero cells, Shiga toxin protein synthesis inhibition reporter; in the data active means inhibition mostly above about 28%, no sharp cut-off; inactive means mostly below about 43%; further: 0% is about no effect
NS1 inh – blocks influenza NS1 protein function; Potency, µM (top dose mostly 46.1 µM), for the others: at the top dose activity, positive = more growth; actives 0.4% (n = 270,000); AID 2326; further: potency means the concentration at half of the fitted maximal effect; actives are rising curves; nearly all actives have a fitted effect of over 50% in size
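In this qHTS, NS1 from influenza A is expressed in budding yeast, where it slows growth. Cells are switched from glucose to 2% galactose medium (pH 6.0, -URA), treated with compound, and growth recovery is read at OD600.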
CHX counter – affects cycloheximide protein synthesis inhibition readout, counter-screen. actives 12% (n = 300,000). cell reporter, cycloheximide protein synthesis inhibition counterscreen. AID 2314. max response, %; in the data active means max response mostly above about 13%, no sharp cut-off; inactive means mostly below about 14%; further: read at 38.3 µM for the half of the compounds with a filed dose; 0% is about no effect
SARS PLpro yeast – blocks SARS-CoV papain-like protease in a yeast assay. S. cerevisiae expressing SARS-CoV PLpro, growth rescue. Potency, µM (top dose mostly 32.9 µM), for the others: top-dose activity, positive = growth rescue, usual class: activators. actives 0.19% (n = 330,000); further: potency means the concentration at half of the fitted maximal effect; 0% is about no effect; nearly all actives have a fitted effect of over 55% in size
* = called active by the depositor; u = inconclusive; x = no result shown; [ ] = dose if it differs, or a comment. Sampled rows, rich in hits. Any-hit rate of the full collection: about 21%. Unless noted, the call rests on the fitted dose curve.

SMILES	Pf growth 96h	Pf growth 48h	Shiga toxin inh	NS1 inh	CHX counter	SARS PLpro yeast
CCN1CCSc2ccc(C(=O)NCc3cccc(F)c3)cc21	1.6%	3.8%	-0.7	-6.7%	-1.5	-2.4%
Cc1ccc(OC(C)C(=O)N(C)Cc2ccccc2)c([N+](=O)[O-])n1 (stereo not drawn)	-25.9%	12.7%	-6.4	-11.5%	-3.4	-3.8%
O=C(CCc1ccc(O)cc1)N/N=C/c1coc2ccccc2c1=O	50.7%	3.6%	-4.8	-0.9%	-1.3	-1.6%
Cc1ccc(C(=O)N(C)Cc2ccc(N3CCOCC3)cc2)cc1S(=O)(=O)NCc1ccccc1	u	10.4µM*	x	x	x	-1.8%
CC1CCC2C(=O)N(c3cccc(C(=O)Nc4ccccc4Cl)c3)C(=O)C2C1 (stereo not drawn)	11.7µM*	-14.5%	24.5	-4.1%	1.0	11.9%
O=C(Nc1ccccc1)Nc1ncc([N+](=O)[O-])s1	-63.6%	-61.0%	76.8*	x	35.0*	-4.3%
O=C(/C=C/NNC(=O)c1ccc(Cl)cc1)c1ccccc1	-20.3%	-30.4%	46.8*	x	31.1*	1.1%
COC(=O)c1c(NC(=S)Nc2ccc(F)cc2[N+](=O)[O-])sc2c1CCCCC2	u	-16.6%	12.8	6.1%	3.7	-3.0%
COc1ccc(Cl)cc1NC(=O)CCNS(=O)(=O)c1cccc2nonc12	10.4µM*	26.8%	-6.2	8.4%	-1.3	2.3%
COc1ccc(-c2[nH]ncc2CN(C)CCCN2CCOCC2)cc1F	u	-13.1%	10.6	3.7%	-0.5	-0.3%
COc1ccc(Cl)cc1NC(=O)CN(C)C(=O)c1cc2c(s1)CCC(C)C2 (stereo not drawn)	u	u	x	x	x	1.1%
O=C(Cn1cnc2ccccc2c1=O)N1CCN(Cc2ccc3c(c2)OCO3)CC1	u	x	-11.9	4.3%	-4.3	-3.3%
CCOC(=O)CN1C(=O)C(Sc2n[nH]c(-c3ccc(O)cc3)n2)CCc2ccccc21 (stereo not drawn)	u	x	-7.6	-2.4%	-2.2	9.2%
COCCCNC(=O)c1ccc(-n2c(-c3ccccc3)cc3c2CCCCC3)cc1	x	x	103.4*	x	22.7*	x
CC1=NN(c2ccccc2)C(=O)/C1=C/N(C)C	3.5%	2.3%	2.7	2.7%	-1.5	-2.0%
O=[N+]([O-])c1ccc(Sc2ccccn2)nc1	8.28µM*	u	31.3	2.2%	3.4	0.0%
COc1ccc(/C=C2\SC(=S)N(CCCC(=O)Nc3ccc(O)cc3)C2=O)cc1	u	u	51.1*	2.9%	35.2*	-0.3%
COc1ccc(-c2nc3ccccn3c2C=O)cc1	55.3%	219.4%	69.6*	-10.6%	45.3*	-34.4%
Cc1cc(-c2nnc(CCC(=O)NC(Cc3ccccc3)c3ccccc3)o2)no1 (stereo not drawn)	-2.6%	u	0.6	1.7%	-1.0	-0.2%
Cc1cc(NC(=O)Cn2c(=O)n(Cc3ccccc3)c(=O)c3ccccc32)no1	0.0%	9.28µM*	8.7	3.4%	6.7	2.8%
COCCn1nnnc1SCC(=O)Nc1ccc2c(c1)OCO2	2.6%	8.0%	15.8	1.2%	5.4	0.6%
COc1ccc2c(c1)CCCC21NC(=O)N(CC(=O)NCc2cccs2)C1=O (stereo not drawn)	x	x	x	x	x	-6.4%
COc1ccccc1-c1nnc(NC(=O)C(C)SC2=NCCS2)s1 (stereo not drawn)	u	x	-3.6	-68.9%	-2.0	-3.7%
COc1ccccc1Nc1ccc(Nc2ccccc2OC)nn1	u	81.8%	175.0*	-2.9%	29.2*	13.3%
O=C1CS/C(=N\N=C\c2ccco2)N1c1ccccc1	5.2%	28.3%	44.8	10.3%	14.5*	-0.9%
SMILES	Pf growth 96h	Pf growth 48h	Shiga toxin inh	NS1 inh	CHX counter	SARS PLpro yeast
NC(=O)c1ccc(NC(=O)CSc2nnc(-c3cccnc3)n2Cc2ccco2)cc1	17.1%	1.6%	-1.8	11.5%	-5.7	14.1%
COc1ccc(S(=O)(=O)NCC(c2cccs2)N2CCc3ccccc3C2)cc1 (stereo not drawn)	5.9%	-24.1%	x	x	x	-13.0%
Cc1cc(=O)n(C(C)(C)C)c(=O)n1Cc1ccccc1	13.2%	19.5%	-2.2	1.1%	-4.6	-0.5%
CN(C)c1nc(C#N)nc(N(C)C)n1	46.2%	-1.3%	-16.8	x	-3.7	0.9%
c1nc(NCCN2CCOCC2)c2sc3nc(N4CCOCC4)c4c(c3c2n1)CCC4	x	7.38µM*	-3.7	-10.1%	-3.8	3.7%
CC(=O)C1=C(C)Nc2ncnn2C1c1ccccc1 (stereo not drawn)	0.329µM*	32.4%	-2.2	2.7%	0.0	-0.6%
O=C(COc1ccccc1Cl)c1ccc2c(c1)CCCC2	169.4%	146.5%	53.4*	-0.9%	26.2*	-20.3%
CC1CCCC(NC(=O)CCS(=O)(=O)c2ccc3c(c2)NC(=O)CS3)C1C (stereo not drawn)	13.1µM*	-9.9%	-7.7	3.1%	-8.2	-0.5%
CCN(CC(=O)NC1CCS(=O)(=O)C1)C(=O)c1ccc(OC)c([N+](=O)[O-])c1 (stereo not drawn)	3.6%	9.0%	x	x	x	0.0%
CCCCCCn1c(SCC(=O)Nc2cc(C)on2)nc2ccccc2c1=O	6.57µM*	u	-10.8	5.1%	2.4	-2.1%
COc1ccc(Cn2c(C3CC3)nc3ccc(NC(C)=O)cc3c2=O)cc1	u	109.4%	121.1*	-10.2%	56.5*	-5.5%
CCOc1ccc(N2C(=O)C(Cl)=C(Nc3ccccc3O)C2=O)cc1	58.6%	x	96.6*	-119.9%	37.3*	-20.5%
Cc1ccc(S(=O)(=O)NCCC2(C(C)C)CCOC(C)(C)C2)cc1 (stereo not drawn)	x	u	-19.2	8.9%	-1.5	29.5%
COc1ccc(CNCCC(c2ccc(OC(C)C)cc2)c2ccccc2OC)cc1 (stereo not drawn)	u	u	-9.9	-0.2%	-6.8	-1.4%
c1ccc(COc2ccc(OCCn3cncn3)cc2)cc1	x	189.4%	53.8*	-1.6%	25.1*	-5.9%
Cc1ccc(S(=O)(=O)NCCNC(=O)CN2CCOCC2)cc1	40.2%	11.7%	-14.5	7.4%	-4.2	1.0%
COc1ccc(N(CC(=O)NCCSc2ccccn2)S(=O)(=O)c2ccccc2)cc1Cl	38.2%	-37.9%	-38.5	-14.2%	5.0	1.4%
CC1C(=O)Nc2ccc(S(=O)(=O)NCCc3ccc(Cl)cc3)cc2NC1=O (stereo not drawn)	0.0%	31.9%	6.8	-0.2%	4.7	0.4%
COc1ccc(CCN2CC(C(=O)NCCN3CCOC3=O)CCC2=O)cc1 (stereo not drawn)	71.0%	0.9%	0.3	4.3%	-2.2	-1.3%
CCN1CCN(S(=O)(=O)c2ccc(Cl)c(C(=O)N(CC)CC(=O)Nc3ccc(OC)cc3)c2)CC1	13.1µM*	-12.5%	-7.1	-5.1%	-3.9	-4.0%
COc1cc(NC(=O)c2cc(Cl)ccc2Cl)ccc1-c1cc2ccccc2oc1=O	11.7µM*	u	-2.5	-6.1%	-3.3	2.6%
Cc1ccc(-c2csc(-c3c[nH]c4ccccc34)n2)c(C)c1	0.0%	53.6%	78.3*	-6.3%	35.5*	-8.6%
COc1cc([C@@H]2[C@H]3CNCC=C3C(C#N)=C(N)C2(C#N)C#N)ccc1OC(C)C	-11.7%	13.1µM*	23.5	12.9%	-1.2	0.6%
O=C(CCNS(=O)(=O)c1ccccc1)N1CCC(Cc2ccccc2)CC1	u	-1.6%	-4.6	-30.8%	2.4	u
